Data taken from PubChem BioAssay AID1159524 (National Center for Advancing Translational Sciences (NCATS), 2015).
Screen size: about 410,000 compounds; about 5,100 (1.2%) were called active. Where a call stands in place of a potency, no number is given. Not shown: some 8% with an inconclusive outcome. The sample holds actives, similar compounds and a random draw of the others, so the mix is not that of the screen. Calls come from the whole dose curve; tested in HEK293T cells.

Test: High Throughput Screening for Foot and Mouth Disease Virus Antivirals; note: read-out not given here; nearly all actives have a fitted effect of over 45% in size
Conditions: FMDV antiviral cell-based qHTS; series mostly up to 57.9 µM
Potency is the fitted concentration of half-maximal effect.

Structure (SMILES) | Potency
COc1ccccc1CNc1ccnc(-c2c(C)noc2C)n1 | inactive
Cc1cc(C)n(CC(C)NCc2c(C(=O)N3CCOCC3)nc3c(C)cccn23)n1 (stereo not drawn) | inactive
c1ccc2c(Nc3ccncc3)nc(-c3ccoc3)nc2c1 | inactive
Cc1ccc(S(=O)(=O)N2CCCc3cc(NS(=O)(=O)c4cc(C)ccc4C)ccc32)cc1 | inactive
Cc1cc(C)n2nc(C(=O)Nc3cccc(S(=O)(=O)N4CCOCC4)c3)nc2n1 | inactive
O=C(Nc1nc(-c2ccc3c(c2)OCO3)cs1)c1ccncc1 | 15.8 µM (active)
O=c1c(-c2cc(F)cc(F)c2)nc2cnc(Oc3ccccc3)nc2n1C[C@H]1CCCO1 | inactive
COc1cc(SC)ccc1C(=O)Nc1nc(C)cs1 | 3.16 µM (active)
CCOC(=O)C1CCCN(C(=O)c2ccc3c(c2)sc2nc(-c4ccc(CC)cc4)cn23)C1 (stereo not drawn) | 14.1 µM (active)
Cc1cc(C(=O)COC(=O)c2cccs2)c(C)n1-c1c(C)n(C)n(-c2ccccc2)c1=O | inactive
CC1CCN(S(=O)(=O)c2ccc3c(ccn3CC(=O)O)c2)CC1 | inactive
Cc1ccccc1C(CC(=O)c1cccs1)C(C#N)C#N (stereo not drawn) | 11.2 µM (active)
CC(=O)Nc1cccc(NC(=O)CSc2cn(CC(=O)N3CCCC3)c3ccccc23)c1 | inactive
CC(C)(C)OC(=O)N[C@H](C(=O)OC(C)(C)C)c1ccc(Br)cc1 | inactive
COc1cccc(Nc2ncc3ncc(=O)n(C4CC4)c3n2)c1 | inactive
CCC(C(=O)Nc1cccc(-c2nc3cccnc3s2)c1C)c1ccccc1 (stereo not drawn) | inactive
c1ccc(CN2CC[C@@]3(CCCNC3)C2)cc1 | inactive
CCCCN1C(=O)c2ccc(C(=O)Nc3ccc(S(=O)(=O)N(C)C)cc3)cc2C1=O | 20 µM (active)
CC(=O)c1cc(CN2CCC(C(=O)Nc3cccc(-c4cscn4)c3)CC2)cs1 | 20 µM (active)
CCOc1ccc(NS(=O)(=O)c2ccc(C(=O)NCC3CCCO3)cc2)cc1 (stereo not drawn) | inactive
Cc1c(Cl)cccc1NC(=O)c1noc2c1CCCC2 | inactive

Structure (SMILES) | Potency
CCOC(=O)C(=Cc1ccccc1OC)C(=O)OCC | 28.2 µM (active)
Cc1ccc(NC(=O)Nc2sc3nc4n(c(=O)c3c2C)CCC(C)CC4)c(Cl)c1 (stereo not drawn) | inactive
CC(=O)N1CCC(C(=O)Nc2nc(-c3ccccc3)ns2)CC1 | 2.82 µM (active)
N#Cc1nc(-c2ccc(OCc3ccccc3)cc2)oc1NCCCN1CCOCC1 | 39.8 µM (active)
CC1=C(/C=C/C(C)=C/C=C/C(C)=C/C=C/C=C(C)/C=C/C=C(C)/C=C/C2=C(C)CCCC2(C)C)C(C)(C)CCC1 | 5.01 µM (active)
Fc1ccc(-c2csc(-c3ccc(C4SCCS4)cc3)n2)cc1F | inactive
Cc1ccccc1C(=O)NCc1nc(-c2ccc(Cl)cc2)no1 | inactive
COc1cccc(Cn2c(=O)c(C)nc3cnc(Oc4ccccc4)nc32)c1 | inactive
CCc1nc2cccnc2n1-c1ccc(C(=O)O)cc1 | inactive
Cc1ccc(CN2COc3cc(C)c4c(oc(=O)c5ccccc54)c3C2)cc1 | inactive
O=C(COc1ccc2ccc(=O)oc2c1)NCC(O)c1ccccc1 (stereo not drawn) | inactive
COc1ccc(C2=NS(=O)(=O)N(C)C(C(=O)N3CCCCC3)=C2)cc1 | inactive
Cc1ccc(CNC(=O)COC(=O)C2CCC2)cc1 | 31.6 µM (active)
CC(C)c1csc(CN2CCC(CO)(Cc3ccccc3)CC2)n1 | inactive
Nc1nc(/C(=C/CC(=O)O)C(=O)N[C@@H]2C(=O)N3C(C(=O)O)=CCS[C@H]23)cs1 | inactive
CCCN(CCC)CCCNC(=O)Cn1cc2c(n1)-c1c(oc(C(=O)N3CCCC3)c1C)CC2 | inactive
COc1ccc(OC)c(CNC(=O)CN2C(=O)CCn3nc(-c4cn(C)c5ccccc45)cc32)c1 | inactive
COc1ccccc1-n1nnnc1S(=O)(=O)Cc1ccc(Cl)cc1 | 10 µM (active)
CCOc1ccc(NC(=O)C(C)N2C(=O)c3ccccc3C2=O)cc1 (stereo not drawn) | inactive
Cc1cc(NC(=O)c2cccc(Cl)c2)ccc1-c1cc2ccccc2oc1=O | inactive
CC(C)=CCN1CCC2(CCc3ccccc32)CC1 | inactive

Structure (SMILES) | Potency
COc1ccc(CNC(=O)c2c(C)cc(=O)oc2C)cc1OC | inactive
COCc1c(C(=O)NC2CCCCC2)cnn1-c1nccc(-c2ccccc2OC)n1 | inactive
CCOC(=O)c1cc2c(=O)n3ccccc3nc2n(CC2CCCO2)c1=NC(=O)c1ccccc1F (stereo not drawn) | inactive
O=C(CCl)N(Cc1cccc([N+](=O)[O-])c1)c1cccc(Cl)c1 | 28.2 µM (active)
C/C=C(\C)C(=O)O[C@H]1CC(C)=C2C(=O)C=C(C)C2[C@@H]2OC(=O)[C@@](C)(OC(=O)C=C(C)C)C21 (stereo partly drawn) | inactive
COc1ccc(Cc2nc3ccc(C(=O)NCc4ccccc4C)cc3o2)cc1 | inactive
Cc1cccc(-n2ncc(C(=O)N3CCC(C)CC3)c2C2CCN(C(=O)OC(C)(C)C)CC2)c1 | inactive
CCc1ccc(CNC(=O)c2ccc(CS(=O)c3ccc(Br)cc3)o2)cc1 (stereo not drawn) | inactive
COC(=O)c1ccc(NC(=O)CCc2c(C)nn(-c3ccc(N4CCCC4)nn3)c2C)cc1 | inactive
O=C(Cn1nnc(-c2ccccc2)n1)NC(=O)NC1CCCC1 | inactive
CCc1cnc2c(c1SCC(=O)c1ccccc1)c(=O)n(C)c(=O)n2C | inactive
COc1ccccc1CC(=O)Nc1ccc(S(=O)(=O)N2CCCC2)cc1 | inactive
CCCCCCCCCCOC(=O)Cn1c(COc2cccc(OC)c2)[n+](C)c2ccccc21 | 28.2 µM (active)
O=c1c(CCc2ccccc2)nc2cnc(N3CCNCC3)nc2n1Cc1cccs1 | inactive
COc1ccc(CN2C(=O)C(NC(=O)c3cccc(C)c3)(C(F)(F)F)N=C2c2ccccc2)cc1 (stereo not drawn) | inactive
CN(C)C(=O)c1ccc(-c2cncnc2NC2CCNCC2)cc1 | inactive
CC(C)NC(=O)N1CC[C@@]2(CCCN(C(=O)c3ccco3)C2)C1 | inactive
COc1ccc(CN2CCOc3c(cc(-c4ncc(C(F)(F)F)cc4Cl)cc3OCC3CCCO3)C2)c(O)c1 (stereo not drawn) | inactive
CN(c1ccccc1)S(=O)(=O)c1cc(C(=O)OCC(=O)N2CCN(C(=O)c3ccco3)CC2)ccc1Cl | 25.1 µM (active)
CCOC(=O)Cc1ccc(NC(=O)Nc2c[nH]c(=O)[nH]c2=O)cc1 | inactive
CCCNS(=O)(=O)c1ccc(CCC(=O)N2CCCC2)cc1 | inactive
